A short description of assay [1]: qHTS assay to identify aromatase inhibitors - cell viability counter screen (AID 743084;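 further: cells stimulated with testosterone during compound exposure; nearly all actives have a fitted effect of over 55% in size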). (In qHTS, concentration-response curves come from the screen itself.)
Assay [2] addresses Aryl hydrocarbon receptor (Homo sapiens) (UniProt P35869). Briefly: qHTS assay to identify small molecule that activate the aryl hydrocarbon receptor (AhR) signaling pathway (AID 743085). Further: nearly all actives have a fitted effect of over 15% in size. Further: potency means the concentration at half of the fitted maximal effect.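 On activation: HG2L7.5c1 human HepG2 liver cells with stably integrated DRE-driven firefly reporter; series mostly up to about 70 µM.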 Put shortly:
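A multiplexed format paired cell viability (CellTiter-Fluor fluorescence) with AhR-dependent luciferase output (ONE-Glo luminescence) in the same wells of HepG2 DRE-luc cells after 24 h compound exposure at 37C.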

Assay [3] is described as follows: qHTS assay to identify small molecule that activate the aryl hydrocarbon receptor (AhR) signaling pathway - cell viability counter screen (AID 743086). Further: nearly all actives have a fitted effect of over 45% in size. Further: potency means the concentration at half of the fitted maximal effect. The essentials:
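Cytotoxicity counter screen: CellTiter-Fluor signal (30 min, 37 C) in 4000 HepG2 cells/well carrying the DRE-luciferase reporter, following 24 h compound exposure at 37 C.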

Assay [4] has as its target Peroxisome proliferator-activated receptor gamma (Homo sapiens) (UniProt P37231). Briefly: qHTS assay to identify small molecule agonists of the peroxisome proliferator-activated receptor gamma (PPARg) signaling pathway (AID 743094; active means well fitted activation curve with a large enough effect in the signal ratio in the repeat runs, not every such curve was filed as active; the % refers to the signal ratio). The essentials:
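Following 5 h plating at 37C, PPARg-bla HEK293H cells receive compound or DMSO for 17 h; fluorescence intensity is recorded after LiveBLAzer B/G loading for 1 h at room temperature.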

For assay [5] the target is unchanged. Kind of assay: qHTS assay to identify small molecule antagonists of the peroxisome proliferator-activated receptor gamma (PPARg) signaling pathway (AID 743191; calls by dose curve; further: series mostly up to about 63 µM; nearly all actives have a fitted effect of over 30% in size). The essentials:
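Beta-lactamase reporter under UAS control in HEK293H PPARg-bla cells; compound treatment 17 h at 37C. Read-out: fluorescence intensity after 1 h room-temperature incubation with LiveBLAzer B/G FRET substrate.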

Assay [6] in a line: qHTS assay for small molecule agonists of the antioxidant response element (ARE) signaling pathway (AID 743202; active means well fitted activation curve with a large enough effect in the signal ratio in the repeat runs, not every such curve was filed as active; the % refers to the signal ratio; further: potency means the concentration at half of the fitted maximal effect). The essentials:
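Quantitative high-throughput format in HepG2 cells bearing an integrated ARE-beta-lactamase reporter. Compound exposure lasted 16 h at 37 C, and fluorescence was read 2 h after adding LiveBLAzer B/G substrate at room temperature.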

A short description of assay [7]: qHTS assay for small molecule agonists of the antioxidant response element (ARE) signaling pathway - cell viability counter screen (AID 743203; calls by dose curve; further: nearly all actives have a fitted effect of over 55% in size; further: potency means the concentration at half of the fitted maximal effect). The essentials: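 Compounds in DMSO were pinned onto ARE-bla HepG2 cells plated 5 hrs earlier at 2,000 cells/well. Sixteen hours later at 37C/5% CO2, CellTiter-Glo was added and luminescence measured after 30 min at room temperature.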

The nature of assay [8]: qHTS assay for small molecule activators of the heat shock response signaling pathway - cell viability counter screen (AID 743209). Further: nearly all actives have a fitted effect of over 50% in size. The essentials:
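Counter screen for cytotoxicity in HeLa HSE-bla reporter cells. Treatment was 5 h at 37 C; viability was detected by luminescent ATP assay (CellTiter-Glo) in the same wells as the beta-lactamase read.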

The nature of assay [9]: qHTS assay for small molecule activators of the heat shock response signaling pathway (AID 743210; active means well fitted activation curve with a large enough effect in the signal ratio in the repeat runs, with a control signal flat, not every such curve was filed as active; the % refers to the signal ratio;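 further: HeLa cells with beta-lactamase reporter driven by heat shock elements; series mostly up to about 63 µM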). Put shortly: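 HeLa HSE-bla cells, overnight plating; cpd in DMSO 5 h, 37 C; LiveBLAzer B/G FRET substrate 2.5 h RT; fluorescence intensity read.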
Assay [10] in a line: qHTS assay to identify small molecule agonists of the peroxisome proliferator-activated receptor delta (PPARd) signaling pathway - cell viability counter screen (AID 743211). Further: nearly all actives have a fitted effect of over 55% in size. Further: potency means the concentration at half of the fitted maximal effect. Put shortly:
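Tox21 library compounds, delivered in DMSO, were incubated 17 h with PPARd-bla HEK293H cells; cytotoxicity was taken from CellTiter-Glo luminescence read 30 min after reagent addition.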

Assay [11] addresses Peroxisome proliferator-activated receptor delta (Homo sapiens) (UniProt Q03181). Briefly: qHTS assay to identify small molecule agonists of the peroxisome proliferator-activated receptor delta (PPARd) signaling pathway (AID 743212; calls by dose curve). Put shortly: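 HEK293H PPARd-bla cells; 5 h preincubation 37 C/5% CO2; compound (DMSO) 37 C; LiveBLAzer B/G FRET substrate 2 h RT; fluorescence intensity.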

Assay [12] is described as follows: qHTS assay to identify small molecule antagonists of the peroxisome proliferator-activated receptor delta (PPARd) signaling pathway - cell viability counter screen (AID 743213). Further: nearly all actives have a fitted effect of over 50% in size. The essentials:
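Viability counter-screen, qHTS format: PPARd-bla HEK293H, L165041 300 nM final, 17 h compound exposure at 37 C, CellTiter-Glo luminescence after 30 min RT.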

For assay [13], the target named is Peroxisome proliferator-activated receptor delta (Homo sapiens) (UniProt Q03181). Briefly: qHTS assay to identify small molecule antagonists of the peroxisome proliferator-activated receptor delta (PPARd) signaling pathway (AID 743215; active means well fitted inhibition curve with a large enough effect in the signal ratio in the repeat runs, not every such curve was filed as active; the % refers to the signal ratio;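 further: cells stimulated with agonist L165041 at 300 nM final during compound exposure; series mostly up to about 62 µM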). The essentials: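 With L165041 present at 300 nM final, compounds were incubated 17 h at 37 C on PPARd UAS-bla HEK293H cells. A FRET-based beta-lactamase substrate was then applied for 2 h at room temperature and fluorescence intensity recorded.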

For assay [14], the target named is Bile acid receptor (Homo sapiens) (UniProt Q96RI1). Briefly: qHTS assay to identify small molecule agonists of the farnesoid-X-receptor (FXR) signaling pathway (AID 743220; active means well fitted activation curve with a large enough effect in the signal ratio in the repeat runs, not every such curve was filed as active; the % refers to the signal ratio). The essentials:
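Beta-lactamase reporter under UAS control in GeneBLAzer FXR HEK 293T cells (5000/well) measured with LiveBLAzer FRET substrate after 2 h at room temperature. Compound exposure lasted 16 h at 37C.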

The nature of assay [15]: qHTS assay to identify small molecule antagonists of the farnesoid-X-receptor (FXR) signaling pathway - cell viability counter screen (AID 743221; active means well fitted cell-killing curve with a large enough effect in the repeat runs, not every such curve was filed as active; further: nearly all actives have a fitted effect of over 50% in size). Put shortly: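 Cytotoxicity is taken from ATP luminescence (CellTiter-Glo, 30 min, room temperature) in FXR-bla HEK 293T cells previously incubated 16 h at 37 C with compound and chenodeoxycholic acid at 50 uM final.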
For assay [16], the target named is Vitamin D3 receptor (Homo sapiens) (UniProt P11473). Briefly: qHTS assay to identify small molecule agonists of the vitamin D receptor (VDR) signaling pathway (AID 743222; calls by dose curve). Put shortly: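 VDR-bla cells were seeded, left 4 h, treated with compounds in DMSO for 16 h, incubated 2 h at RT with B/G FRET substrate, and read for fluorescence.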
The target is the same in assay [17]. Kind of assay: qHTS assay to identify small molecule antagonists of the vitamin D receptor (VDR) signaling pathway (AID 743223; active means well fitted inhibition curve with a large enough effect in the signal ratio in the repeat runs, not every such curve was filed as active; the % refers to the signal ratio). The essentials: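 Quantitative HTS in VDR-bla reporter cells stimulated with 1alpha,25-dihydroxyvitamin D3, 3 nM final. Compound exposure 16 h, 37C, 5% CO2. Read-out: beta-lactamase FRET substrate fluorescence, 2 h RT.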
Assay [18] can be described thus: qHTS assay to identify small molecule antagonists of the peroxisome proliferator-activated receptor gamma (PPARg) signaling pathway - cell viability counter screen (AID 743194). Further: nearly all actives have a fitted effect of over 55% in size. The essentials: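 Viability was measured as CellTiter-Glo luminescence in GeneBLAzer PPARg UAS-bla HEK293H cells. These cells had been exposed 17 h at 37 C to compounds together with rosiglitazone at 50 nM final, with the beta-lactamase readout taken in the same wells.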

Assay [19] concerns the target Bile acid receptor (Homo sapiens) (UniProt Q96RI1). Briefly: qHTS assay to identify small molecule antagonists of the farnesoid-X-receptor (FXR) signaling pathway (AID 743217; active means well fitted inhibition curve with a large enough effect in the signal ratio in the repeat runs, not every such curve was filed as active; the % refers to the signal ratio). Put shortly: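 In this cell-based antagonist screen, inhibition of CDCA-driven (50 uM final) UAS-beta-lactamase expression in HEK 293T cells was measured by FRET fluorescence following 16 h compound exposure at 37 °C.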

Assay [20] can be described thus: qHTS assay to identify small molecule agonists of the farnesoid-X-receptor (FXR) signaling pathway - cell viability counter screen (AID 743218). Further: nearly all actives have a fitted effect of over 45% in size. Put shortly:
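After 16 h at 37 C with test compounds, FXR-bla HEK 293T cells were given LiveBLAzer B/G substrate for 2 h at RT and then CellTiter-Glo; luminescence was taken after 30 min.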

Where “and” joins values, the source holds several entries; their conditions need not be identical. Equal values may be shown once. Records with an inconclusive call do not appear. The source holds several records for some structures; these can differ, active in one and inactive in another. Calls of active or inactive are those of the source. Unless noted, the call rests on the fitted dose curve; in most records, active means well fitted curve in the direction sought with a large enough effect in the repeat runs; inconclusive means weak or mixed curves; inactive means no such curve, though single readings can be large; an effect the other way counts as inactive or inconclusive.

Chain of Aryl hydrocarbon receptor (Homo sapiens) (P35869 whole entry, looked up): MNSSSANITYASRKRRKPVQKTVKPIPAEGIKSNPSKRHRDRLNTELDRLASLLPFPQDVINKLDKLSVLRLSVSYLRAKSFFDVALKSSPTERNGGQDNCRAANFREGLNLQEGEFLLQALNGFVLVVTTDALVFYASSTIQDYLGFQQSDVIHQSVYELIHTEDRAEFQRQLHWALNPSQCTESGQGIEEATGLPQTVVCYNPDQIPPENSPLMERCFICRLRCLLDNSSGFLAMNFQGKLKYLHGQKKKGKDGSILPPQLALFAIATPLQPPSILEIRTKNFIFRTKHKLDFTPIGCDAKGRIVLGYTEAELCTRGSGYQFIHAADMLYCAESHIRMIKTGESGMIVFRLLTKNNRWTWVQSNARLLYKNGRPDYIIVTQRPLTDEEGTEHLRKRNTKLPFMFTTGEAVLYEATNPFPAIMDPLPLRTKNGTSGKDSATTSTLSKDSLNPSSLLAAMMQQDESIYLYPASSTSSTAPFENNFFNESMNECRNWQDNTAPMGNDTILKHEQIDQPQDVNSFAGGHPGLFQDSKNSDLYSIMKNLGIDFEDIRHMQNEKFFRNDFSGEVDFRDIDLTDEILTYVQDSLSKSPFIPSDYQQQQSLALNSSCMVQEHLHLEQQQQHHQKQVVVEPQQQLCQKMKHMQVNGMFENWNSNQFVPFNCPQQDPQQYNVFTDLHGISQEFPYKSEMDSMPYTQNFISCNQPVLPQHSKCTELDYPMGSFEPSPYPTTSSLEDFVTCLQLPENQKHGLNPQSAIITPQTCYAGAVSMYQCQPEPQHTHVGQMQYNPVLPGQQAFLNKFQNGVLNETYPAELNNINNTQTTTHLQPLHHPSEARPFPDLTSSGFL
Chain of Vitamin D3 receptor (Homo sapiens) (P11473 whole entry, looked up): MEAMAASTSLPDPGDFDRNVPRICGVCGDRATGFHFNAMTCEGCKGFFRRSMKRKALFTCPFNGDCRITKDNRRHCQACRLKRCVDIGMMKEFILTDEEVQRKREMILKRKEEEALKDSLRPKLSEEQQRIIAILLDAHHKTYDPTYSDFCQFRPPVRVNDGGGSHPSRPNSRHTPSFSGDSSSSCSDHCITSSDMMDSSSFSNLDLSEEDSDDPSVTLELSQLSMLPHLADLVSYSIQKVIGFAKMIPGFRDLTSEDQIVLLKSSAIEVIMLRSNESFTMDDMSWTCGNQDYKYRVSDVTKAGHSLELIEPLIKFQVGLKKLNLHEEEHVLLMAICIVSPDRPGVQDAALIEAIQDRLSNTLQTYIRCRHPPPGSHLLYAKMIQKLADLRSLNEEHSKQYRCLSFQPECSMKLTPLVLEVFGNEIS
Chain of Peroxisome proliferator-activated receptor gamma (Homo sapiens) (P37231 whole entry, looked up): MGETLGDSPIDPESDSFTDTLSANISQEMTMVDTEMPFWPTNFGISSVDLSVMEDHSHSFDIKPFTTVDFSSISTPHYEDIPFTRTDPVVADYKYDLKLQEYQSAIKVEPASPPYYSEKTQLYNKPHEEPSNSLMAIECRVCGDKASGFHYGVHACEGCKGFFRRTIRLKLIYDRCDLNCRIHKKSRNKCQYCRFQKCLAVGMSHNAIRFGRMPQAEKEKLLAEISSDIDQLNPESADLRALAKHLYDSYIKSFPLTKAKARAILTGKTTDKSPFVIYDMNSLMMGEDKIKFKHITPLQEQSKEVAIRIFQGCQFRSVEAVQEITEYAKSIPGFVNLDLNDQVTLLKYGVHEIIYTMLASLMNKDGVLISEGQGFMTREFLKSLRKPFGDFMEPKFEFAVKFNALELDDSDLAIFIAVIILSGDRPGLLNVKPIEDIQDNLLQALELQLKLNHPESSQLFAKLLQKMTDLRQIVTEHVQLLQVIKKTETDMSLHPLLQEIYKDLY
Chain of Peroxisome proliferator-activated receptor delta (Homo sapiens) (Q03181 whole entry, looked up): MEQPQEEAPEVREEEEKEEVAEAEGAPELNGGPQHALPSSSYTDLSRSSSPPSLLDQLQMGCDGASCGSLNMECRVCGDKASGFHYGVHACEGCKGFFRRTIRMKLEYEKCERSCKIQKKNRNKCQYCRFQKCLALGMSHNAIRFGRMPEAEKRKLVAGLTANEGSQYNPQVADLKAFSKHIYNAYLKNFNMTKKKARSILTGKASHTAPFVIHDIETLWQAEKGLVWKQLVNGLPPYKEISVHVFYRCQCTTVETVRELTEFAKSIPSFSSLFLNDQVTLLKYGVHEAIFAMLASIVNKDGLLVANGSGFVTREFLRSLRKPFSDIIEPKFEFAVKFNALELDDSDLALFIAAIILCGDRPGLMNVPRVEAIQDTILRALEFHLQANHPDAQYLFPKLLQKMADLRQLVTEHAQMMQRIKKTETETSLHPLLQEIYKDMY
Chain of Bile acid receptor (Homo sapiens) (Q96RI1 whole entry, looked up): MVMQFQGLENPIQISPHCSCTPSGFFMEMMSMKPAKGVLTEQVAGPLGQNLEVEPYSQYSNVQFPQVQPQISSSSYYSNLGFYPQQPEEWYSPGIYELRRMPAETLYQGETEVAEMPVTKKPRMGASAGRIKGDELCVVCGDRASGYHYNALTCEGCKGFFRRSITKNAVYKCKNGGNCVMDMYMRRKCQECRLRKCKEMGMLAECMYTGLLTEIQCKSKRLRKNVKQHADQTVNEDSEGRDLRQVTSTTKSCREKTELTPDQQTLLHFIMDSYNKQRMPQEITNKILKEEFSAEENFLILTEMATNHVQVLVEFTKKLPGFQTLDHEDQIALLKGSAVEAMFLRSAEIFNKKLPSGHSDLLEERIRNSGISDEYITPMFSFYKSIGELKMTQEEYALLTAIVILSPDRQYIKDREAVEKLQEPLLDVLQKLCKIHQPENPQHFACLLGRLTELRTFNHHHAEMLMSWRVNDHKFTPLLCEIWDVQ

As to `CC(C)(C)CC(C)(C)c1ccc(O)c(-n2nc3ccccc3n2)c1`, the Potency entry in assay [1], in [2], in assay [3], in [4], in [5] and in [6] was “inactive” in each case. Besides, the Potency result in [7], in [12] and in assay [17] was “inactive” throughout. Moreover, the compound was classed as inactive in assay [8], in [9], in assay [11], in assay [13], in assay [14] and in assay [15]. For the same compound, the compound was classed as inactive in assay [16]. Further, the Potency in [10] is 49.7 µM (active) and 49 µM (active).
`CC(=O)/C=C/C1=C(C)CCCC1(C)C`: the Potency result in assay [1], in assay [2], in assay [3], in assay [4], in assay [18] and in assay [6] was “inactive” in each case. The Potency result in assay [7], in assay [10], in [12], in [19], in assay [20] and in assay [17] was “inactive” throughout. The call in [8], in assay [9], in assay [14], in assay [15] and in assay [16] was inactive.
With `Cc1cccc(Nc2cc(Cl)nc(SCC(=O)O)n2)c1C`, the Potency entry in assay [1], in [2], in assay [3], in assay [5], in assay [18] and in assay [7] was “inactive” in each case. Also, the Potency result in [10], in [12], in assay [20] and in assay [17] was “inactive” throughout. For the same compound, the call in [8], in assay [9], in assay [15] and in assay [16] was inactive.
Take `NC(=O)NO`: the Potency entry in assay [1], in assay [2], in assay [3], in [18], in assay [6] and in assay [7] was “inactive” throughout. In addition, the Potency entry in [10], in assay [12], in assay [20] and in assay [17] was “inactive” each time. The call in [8], in [9], in [11], in assay [15] and in [16] was inactive.
In the case of `C[C@]12CC[C@@H]3c4ccc(O)cc4CC[C@H]3[C@@H]1CCC2=O`, the Potency entry in [1], in assay [3], in assay [18], in assay [7], in assay [10] and in assay [12] was “inactive” throughout. Moreover, the Potency entry in assay [19] and in [20] was “inactive” each time. Moreover, the outcome in assay [8], in assay [9], in [14] and in [15] was inactive.
As to `COc1ccc(O)cc1`, the Potency result in [1], in assay [2], in assay [3], in assay [18], in assay [7] and in [10] was “inactive” each time. Moreover, the Potency result in assay [12], in assay [20] and in [17] was “inactive” each time. Besides, the outcome in assay [8], in assay [9], in assay [11], in assay [15] and in assay [16] was inactive.
In the case of `C/C=C/c1ccc(O)c(OC)c1`, the Potency entry in assay [1], in assay [2], in assay [3], in [4], in assay [18] and in assay [7] was “inactive” throughout. Further, the Potency entry in assay [10], in assay [12] and in assay [20] was “inactive” throughout. For the same compound, the outcome in assay [8], in assay [9], in assay [11] and in [15] was inactive.
With `NC(=O)N/N=C/c1ccc([N+](=O)[O-])o1`, the Potency entry in [1], in assay [4], in [18], in [10], in assay [12] and in assay [20] was “inactive” in each case. Also, the Potency entry in assay [17] was “inactive”. Moreover, the Potency result in assay [2] is “inactive and 19.3 µM (active)”; in assay [3], “inactive and 62.9 µM [cytotoxic] (active)”; in assay [6], “inactive and 11.9 µM (active)”; in assay [7], “inactive and 54.5 µM (active)”. Moreover, the compound was classed as inactive in assay [8], in [9], in [11], in assay [15] and in assay [16].
